The source of these data is PubChem BioAssay.

Structures are written as SMILES. A number with no mark means an inactive call. For some of these results: Results with a measured potency or affinity are listed apart. Active and inactive are the calls of the source. Unless noted, the rule behind the calls is not given here.

The nature of test [1]: antimalarial activity against Dd2 strain (AID 2302;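 active = growth inhibition above 50% at the single 2 µM test dose, taken to imply half-maximal potency below 2 µM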;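 note: 0% = DMSO untreated growth and 100% = chloroquine plus artemisinin killed control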). The note with it: P. falciparum Dd2 in RBCs, LDH growth readout, 72 h; at 2 µM; stronger effect = higher value.
Test [2] in a line: HepG2 cytotoxicity, primary screen, cytotoxicity control for P. falciparum antimalarial project, cell-based, ATP luminescence (AID 2303;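 active = inhibition above 50%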;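 note: 0% = DMSO wells and 100% = digitonin-killed cells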). The note with it: HepG2 viability, 24-48 h, at 10 µM, stronger effect = higher value.
For test [3], the target named is L-lactate dehydrogenase (Plasmodium falciparum (isolate CDC / Honduras)) (UniProt Q27743). Briefly: PfLDH activity inhibition – cell lysate, 3D7 strain, counter-screen for P. falciparum growth inhibition project (AID 2304).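 Note: 0% = vehicle and 100% = reference inhibitor.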 As to conditions: P. falciparum 3D7 crude extract, LDH APAD/NBT absorbance; at 2 µM; stronger effect = higher value. In general terms: The purpose of a counterscreen is to sort out artefacts and off-target activity.
L-lactate dehydrogenase (Plasmodium falciparum (isolate CDC / Honduras)), sequence (Q27743 whole entry, looked up): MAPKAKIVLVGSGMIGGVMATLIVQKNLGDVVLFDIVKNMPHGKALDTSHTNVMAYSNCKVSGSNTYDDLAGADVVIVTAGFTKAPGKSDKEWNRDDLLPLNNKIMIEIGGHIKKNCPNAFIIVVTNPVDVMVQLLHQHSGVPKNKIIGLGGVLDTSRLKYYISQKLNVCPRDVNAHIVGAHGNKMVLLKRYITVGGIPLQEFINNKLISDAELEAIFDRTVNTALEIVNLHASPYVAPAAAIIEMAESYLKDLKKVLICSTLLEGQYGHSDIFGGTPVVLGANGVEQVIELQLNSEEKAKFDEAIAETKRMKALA

Test [4] in a line: inhibition of 3D7 malaria parasite growth – strain 3D7 (AID 2306).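 Note: 0% = DMSO wells and 100% = chloroquine plus artemisinin control wells.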 The note with it: P. falciparum 3D7 erythrocytic growth, LDH absorbance, 72 h; at 2 µM; stronger effect = higher value.
Test [5] addresses Calcium-dependent protein kinase 1 (Plasmodium falciparum (isolate 3D7)) (UniProt P62344). Briefly: PfCDPK1 kinase inhibitors, biochemical, TCAMS library (AID 1159585; cut-off not given, nearly all actives have IC50 up to about 0.98 µM;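 note: inhibitors leave more ATP so luminescence rises with inhibition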). The note with it: recombinant PfCDPK1, Kinase-Glo ATP depletion luminescence.
Test [6] concerns the target Plasmodium falciparum protein kinase 6 (PK6, PF3D7_1337100) (UniProt Q8IDW1). Briefly: PfPK6 kinase inhibitors, biochemical, TCAMS library (AID 1159586). The note with it: recombinant PfPK6, Kinase-Glo ATP depletion luminescence. (In general: Kinase-Glo reads ATP consumption through a luciferase reaction.)
Test [7] deals with Protein kinase 7 (PK7), Plasmodium falciparum 3D7 (PF3D7_0213400) (UniProt Q7YTF7). Briefly: inhibition of Plasmodium PK7 catalytic activity – biochemical, TCAMS antimalarial set, Kinase-Glo luminescence (AID 1159587). The note with it: recombinant PfPK7, Kinase-Glo ATP depletion luminescence.
Protein kinase 7 (PK7), Plasmodium falciparum 3D7 (PF3D7_0213400), sequence (Q7YTF7 1-343): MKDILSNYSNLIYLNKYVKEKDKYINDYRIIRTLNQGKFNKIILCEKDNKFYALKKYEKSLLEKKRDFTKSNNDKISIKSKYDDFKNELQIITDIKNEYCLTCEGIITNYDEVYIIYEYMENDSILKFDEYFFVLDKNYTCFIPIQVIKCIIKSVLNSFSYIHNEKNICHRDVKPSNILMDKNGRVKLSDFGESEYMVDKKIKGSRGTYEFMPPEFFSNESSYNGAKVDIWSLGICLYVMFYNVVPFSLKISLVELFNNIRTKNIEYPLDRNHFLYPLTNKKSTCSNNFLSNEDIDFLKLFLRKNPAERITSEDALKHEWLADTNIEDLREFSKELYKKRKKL
The target of test [8] is Calcium-dependent protein kinase 4 (Plasmodium falciparum (isolate 3D7)) (UniProt Q8IBS5). Briefly: PfCDPK4 kinase inhibitors, biochemical, TCAMS library (AID 1159588; cut-off not given, nearly all actives have IC50 up to about 0.91 µM). As to conditions: recombinant PfCDPK4, Kinase-Glo ATP depletion luminescence.
Calcium-dependent protein kinase 4 (Plasmodium falciparum (isolate 3D7)), sequence (Q8IBS5 whole entry, looked up): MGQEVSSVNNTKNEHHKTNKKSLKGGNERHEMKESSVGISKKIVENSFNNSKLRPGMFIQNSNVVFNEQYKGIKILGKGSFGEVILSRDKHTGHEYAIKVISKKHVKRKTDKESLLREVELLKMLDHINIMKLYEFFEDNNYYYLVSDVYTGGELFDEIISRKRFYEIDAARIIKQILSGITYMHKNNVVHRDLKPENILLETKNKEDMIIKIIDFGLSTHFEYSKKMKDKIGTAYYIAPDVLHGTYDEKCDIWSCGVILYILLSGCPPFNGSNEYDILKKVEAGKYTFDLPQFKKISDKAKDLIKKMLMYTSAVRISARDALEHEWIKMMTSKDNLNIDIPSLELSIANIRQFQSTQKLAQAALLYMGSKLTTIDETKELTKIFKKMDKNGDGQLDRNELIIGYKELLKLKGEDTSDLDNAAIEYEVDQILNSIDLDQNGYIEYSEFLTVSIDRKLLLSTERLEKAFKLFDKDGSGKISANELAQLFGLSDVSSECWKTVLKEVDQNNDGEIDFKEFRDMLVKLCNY

Calcium-dependent protein kinase 1 (Plasmodium falciparum (isolate 3D7)), sequence (P62344 whole entry, looked up): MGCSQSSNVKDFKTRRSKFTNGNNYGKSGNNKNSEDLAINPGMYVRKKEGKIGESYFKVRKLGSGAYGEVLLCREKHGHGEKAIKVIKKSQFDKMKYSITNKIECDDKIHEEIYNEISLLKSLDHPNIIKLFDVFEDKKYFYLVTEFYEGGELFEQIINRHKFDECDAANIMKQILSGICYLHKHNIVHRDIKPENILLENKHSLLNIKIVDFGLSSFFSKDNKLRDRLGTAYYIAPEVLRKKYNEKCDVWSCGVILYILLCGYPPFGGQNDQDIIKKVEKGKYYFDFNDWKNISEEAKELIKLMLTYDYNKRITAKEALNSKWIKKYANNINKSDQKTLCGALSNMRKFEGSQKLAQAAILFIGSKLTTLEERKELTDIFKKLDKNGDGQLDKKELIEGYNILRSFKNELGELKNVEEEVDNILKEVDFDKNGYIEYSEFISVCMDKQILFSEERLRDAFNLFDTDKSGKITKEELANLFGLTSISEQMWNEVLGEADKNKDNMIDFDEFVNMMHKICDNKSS
Plasmodium falciparum protein kinase 6 (PK6, PF3D7_1337100), sequence (Q8IDW1 1-305): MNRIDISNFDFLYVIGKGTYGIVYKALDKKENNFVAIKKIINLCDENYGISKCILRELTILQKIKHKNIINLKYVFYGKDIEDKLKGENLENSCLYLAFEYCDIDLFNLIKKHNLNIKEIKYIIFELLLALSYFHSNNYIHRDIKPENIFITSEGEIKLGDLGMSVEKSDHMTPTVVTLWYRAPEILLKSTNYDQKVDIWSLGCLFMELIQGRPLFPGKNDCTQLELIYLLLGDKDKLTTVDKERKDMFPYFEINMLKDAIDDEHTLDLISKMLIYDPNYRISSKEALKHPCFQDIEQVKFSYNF

Take `CN1CCOc2ccc(Nc3nnc(-c4cccc(-c5cccnc5)c4)o3)cc2C1`: the growth inhibition in test [1] and in test [4] was 100% (active) in each case. The inhibition – broadly, the change of the read-out against control, counted positive when it falls – in test [2] was -4%; in test [3] it was -1%. Also, the result in test [5], in test [6], in test [7] and in test [8] was inactive.
As to `COc1ccc(CN2CCC(C(=O)Nc3cccc(-c4cccc(Cl)c4)c3)CC2)cc1O`, the values for the growth inhibition in test [1] and in test [4] were 0% and 91% (active), respectively. The inhibition in test [2] is 25%; in test [3], -2%. For the same compound, the outcome in test [5], in test [6], in test [7] and in test [8] was inactive.
In the case of `CS(=O)(=O)Nc1ccc(-c2cnc3[nH]cc(-c4ccc(C(=O)O)cc4)c3c2)cc1`, the growth inhibition in test [1] is 45%; in test [4], 95% (active). For the same compound, the inhibition was -15% in test [2] and -1% in test [3]. Moreover, the outcome in test [5], in test [6], in test [7] and in test [8] was inactive.
As to `O[C@@H](c1ccccc1)[C@@H]1CN(Cc2ccccc2)CC[C@@]1(O)c1ccccc1`, the growth inhibition in test [1] is 82% (active); in test [4], 91% (active). Also, the inhibition in test [2] is 4%; in test [3], -2%. For the same compound, the result in test [5], in test [6], in test [7] and in test [8] was inactive.
Turning to `O=C(Nc1ccc(SC(F)(F)F)cc1)Nc1ccnc2ccccc12`, the values for the growth inhibition in test [1] and in test [4] were 42% and 95% (active), respectively. Also, the inhibition in test [2] is 26%; in test [3], -2%. The result in test [5], in test [6], in test [7] and in test [8] was inactive.
On to `CCOC(=O)C(NC(=O)Cc1ccccc1)C(C)C` (stereo not given), for which the growth inhibition in test [1] is 98% (active); in test [4], 96% (active). Also, the inhibition in test [2] is 39%; in test [3], 4%. Besides, the outcome in test [5], in test [6], in test [7] and in test [8] was inactive.
With `CCCCCCCN1CC[C@@H](CCCc2ccnc3ccc(OC)cc23)[C@@H](CNC)C1`, the growth inhibition in test [1] was 95% (active); in test [4] it was 101% (active). Also, the results for the inhibition in test [2] and in test [3] were 25% and -2%, respectively. Further, the outcome in test [5], in test [6], in test [7] and in test [8] was inactive.
On to `CCCN(CCC)S(=O)(=O)c1ccc(C(=O)Nc2nc3ccc(-c4cc(=O)[nH]c(Nc5ccccc5Cl)n4)cc3[nH]2)cc1`, for which the growth inhibition in test [1] is 98% (active); in test [4] it was 100% (active). Moreover, the inhibition in test [2] was 1%; in test [3] it was -4%. Besides, the result in test [5], in test [6], in test [7] and in test [8] was inactive.
As for `Cc1ccc(O)cc1Nc1ccnc2cc(-c3ccncc3)ccc12`, the figures for the growth inhibition in test [1] and in test [4] were 84% (active) and 100% (active), respectively. Besides, the inhibition was 16% in test [2] and 6% in test [3]. Further, the outcome in test [5], in test [6], in test [7] and in test [8] was inactive.
Consider `COc1ccc(Nc2ccnc3cc4ccccc4cc23)cc1`, for which the growth inhibition in test [1] was 73% (active); in test [4], 101% (active). Further, the inhibition in test [2] was 32%; in test [3] it was 3%. Moreover, the result in test [5], in test [6], in test [7] and in test [8] was inactive.
With `Cc1[nH]c(C)c(-c2ccc(OCc3ccc(F)cc3)nc2)c(=O)c1Br`, the growth inhibition in test [1] and in test [4] was 97% (active) throughout. The values for the inhibition in test [2] and in test [3] were 41% and -4%, respectively. For the same compound, the result in test [5], in test [6], in test [7] and in test [8] was inactive.
For the compound `CCN(CC)CCN(CCCc1ccc(-c2ccc(C(F)(F)F)cc2)cc1)C(=O)Cn1c(CCc2cccc(F)c2F)nc(=O)c2ccccc21`, the growth inhibition in test [1] is 49%; in test [4], 101% (active). For the same compound, the inhibition was 37% in test [2] and 3% in test [3]. Further, the result in test [5], in test [6], in test [7] and in test [8] was inactive.
On to `O=C(Nc1cccc(-c2csc(-c3ccccc3)n2)c1)c1cccs1`, for which the growth inhibition in test [1] is 71% (active); in test [4], 89% (active). Moreover, the inhibition in test [2] is 0%; in test [3], 2%. The outcome in test [5], in test [6], in test [7] and in test [8] was inactive.
In the case of `CCc1ccc(NC(=O)c2ccc(CN3CCCN(Cc4cccc(O)c4)CC3)cc2)cc1`, the growth inhibition in test [1] is 55% (active); in test [4] it was 100% (active). The values for the inhibition in test [2] and in test [3] were 51% (active) and 0%, respectively. Further, the outcome in test [5], in test [6], in test [7] and in test [8] was inactive.
Regarding `Oc1ccc(-c2ccccc2)cc1CNC1CCCCC1`, the growth inhibition is 100% (active) in test [1] and 95% (active) in test [4]. Also, the inhibition is 24% in test [2] and -3% in test [3]. For the same compound, the result in test [5], in test [6], in test [7] and in test [8] was inactive.
In the case of `CCC(C)NC(=O)Nc1ccc(-c2cccc(-c3nc4c(C)cccc4[nH]3)c2)cc1` (stereo not given), the results for the growth inhibition in test [1] and in test [4] were 83% (active) and 102% (active), respectively. The inhibition in test [2] was 55% (active); in test [3], 6%. Besides, the outcome in test [5], in test [6], in test [7] and in test [8] was inactive.
In the case of `Fc1ccc2nc(-c3ccc(-c4ccc(CN5CCN(CCN6CCOCC6)CC5)cc4)s3)[nH]c2c1`, the results for the growth inhibition in test [1] and in test [4] were 98% (active) and 99% (active), respectively. Also, the inhibition is 39% in test [2] and -3% in test [3]. The outcome in test [5], in test [6], in test [7] and in test [8] was inactive.
Turning to `O=C(Nc1cccc(-c2nn3ccccc3c2-c2ccnc(Nc3ccc(Cc4ccncc4)cc3)n2)c1)c1c(F)cccc1F`, the growth inhibition in test [1] and in test [4] was 97% (active) in each case. Also, the inhibition in test [2] was 43%; in test [3] it was -1%. Further, the result in test [5], in test [6], in test [7] and in test [8] was inactive.
For the compound `COc1cccc(C(=O)NCCOc2ccccc2)c1Oc1ccccc1`, the growth inhibition in test [1] and in test [4] was 98% (active) in each case. For the same compound, the inhibition in test [2] was 14%; in test [3], -4%. Also, the result in test [5], in test [6], in test [7] and in test [8] was inactive.
On to `Cc1noc(C)c1-c1cccc(CNCc2ccc(-c3cccc(-c4nc5ccc(F)cc5[nH]4)c3)cc2)c1`, for which the values for the growth inhibition in test [1] and in test [4] were 84% (active) and 102% (active), respectively. Also, the results for the inhibition in test [2] and in test [3] were 37% and 4%, respectively. In addition, the outcome in test [5], in test [6], in test [7] and in test [8] was inactive.
